According to the supplement of paper PMC10127200:
Counter-ions that a name gives are not always drawn.

How the values were obtained:
Assay in all cases: Euclidean distance of Cell Painting phenotypic profile (signed KS, 77 features) to DMSO centroid (dimensionless distance); 5 or 10 uM (library dependent); higher = stronger phenotypic change vs DMSO (phenoactivity)
Conditions in all cases: 48 h
786-O = system: 786-O
Summary of the method: (§1)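 Phenoactivity is defined as the Euclidean distance from a compound profile to the median vehicle profile. Each profile comprised 77 Harmony features, scored as signed Kolmogorov-Smirnov statistics versus same-plate vehicle wells, then plate-position corrected, correlation-weighted and replicate-averaged at the top dose. Five cancer lines and one healthy fibroblast line were exposed to library compounds for 48 h at 10 or 5 uM (0.1% DMSO final).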

A549 = system: A549
Summary of the method: as §1

DU145 = system: DU145
Summary of the method: as §1

FB = system: FB
Summary of the method: as §1

HEPG2 = system: HEPG2
Summary of the method: as §1

OVCAR4 = system: OVCAR4
Summary of the method: as §1

Row | Structure (SMILES) | Euclidean distance (786-O) | Euclidean distance (A549) | Euclidean distance (DU145) | Euclidean distance (FB) | Euclidean distance (HEPG2) | Euclidean distance (OVCAR4)
1 | CCC[C@H](NC(=O)[C@@H]1[C@H]2CCC[C@H]2CN1C(=O)[C@@H](NC(=O)[C@@H](NC(=O)c1cnccn1)C1CCCCC1)C(C)(C)C)C(=O)C(=O)NC1CC1 [Telaprevir (VX-950)] | 1.35 | 1.63 | 1.2 | 0.968 | 0.621 | 1.3
2 | CC(C)(OCc1nn(Cc2ccccc2)c2ccccc12)C(=O)O [Bindarit] | 0.377 | 0.614 | 0.791 | 0.934 | 0.939 | 0.825
3 | COc1c(C)c(C(=O)c2ccc(N)c(C(=O)O)c2)n2ccccc12 | 0.838 | 1.03 | 0.919 | 1.47 | 0.969 | 1.32
4 | C[C@H]1[C@H](C)CC[C@]2(C(=O)O)CC[C@]3(C)C(=CC[C@@H]4[C@@]5(C)C[C@@H](O)[C@H](O)[C@@](C)(CO)[C@@H]5[C@H](O)C[C@]43C)[C@H]12 [Madecassic acid] | 0.661 | 0.291 | 0.775 | 0.741 | 0.461 | 0.968
5 | Cc1c(CN2CCN(C(=O)[C@H](C)O)CC2)sc2c(N3CCOCC3)nc(-c3cnc(N)nc3)nc12 | 4.15 | 2.91 | 1.8 | 4.11 | 3.04 | 3.09
6 | Cc1cc(C(C)(C)C)c(O)c(C(C)(C)C)c1 [Butylated hydroxytoluene] | 0.873 | 0.945 | 0.885 | 0.657 | 1.03 | 0.752
7 | CO[C@H]1O[C@@H]2O[C@@]3(C)CC[C@H]4[C@H](C)CC[C@@H]([C@H]1C)[C@@]24OO3 [Artemether] | 1.43 | 1.11 | 0.712 | 1.28 | 0.672 | 1.26
8 | CCn1c(=O)c(-c2cc(NC(=O)Nc3ccccc3)c(F)cc2Br)cc2cnc(NC)cc21 [Ripretinib (DCC-2618)] | 2.86 | 3.27 | 2.91 | 3.89 | 2.27 | 3.18
9 | CNCC[C@@H](Oc1ccccc1C)c1ccccc1 [Atomoxetine HCl] | 1.37 | 1.23 | 0.627 | 0.866 | 0.422 | 1.22
10 | CN(C)CC/C=C1/c2ccccc2Sc2ccc(Cl)cc21 [Chlorprothixene] | 1.17 | 0.711 | 1.22 | 1.27 | 1.86 | 1.33
11 | CN(C)C(=O)[C@H](O)[C@H](Cc1ccccc1)NC(=O)c1cc2cc(Cl)ccc2[nH]1 | 0.476 | 0.757 | 0.712 | 1.01 | 1.05 | 0.908
12 | CO[C@@]1(NC(=O)CSC[C@@H](N)C(=O)O)C(=O)N2C(C(=O)O)=C(CSc3nnnn3C)CS[C@@H]21 [Cefminox Sodium] | 1.29 | 0.521 | 2.14 | 1.02 | 0.714 | 1.32
13 | CC(C)C[C@H](NC(=O)CNC(=O)c1cc(Cl)ccc1Cl)B1OC(=O)C(CC(=O)O)(CC(=O)O)O1 | 4.77 | 3.73 | 5.36 | 3.94 | 4.23 | 4.36
14 | CCCSc1ccc2[nH]c(NC(=O)OC)nc2c1 [Albendazole] | 2.6 | 2.42 | 2.81 | 2.49 | 2.15 | 2.48
15 | O=C1CCC(N2C(=O)c3ccccc3C2=O)C(=O)N1 (centres undefined) [Thalidomide] | 1.48 | 0.846 | 0.603 | 1.22 | 0.461 | 1.67
16 | O=S(=O)(O)CCCCOC[C@H]1O[C@@H]2O[C@H]3[C@H](O)[C@@H](O)[C@@H](O[C@H]4[C@H](O)[C@@H](O)[C@@H](O[C@H]5[C@H](O)[C@@H](O)[C@@H](O[C@H]6[C@H](O)[C@@H](O)[C@@H](O[C@H]7[C@H](O)[C@@H](O)[C@@H](O[C@H]8[C@H](O)[C@@H](O)[C@@H](O[C@H]1[C@H](O)[C@H]2O)O[C@@H]8CO)O[C@@H]7COCCCCS(=O)(=O)O)O[C@@H]6COCCCCS(=O)(=O)O)O[C@@H]5COCCCCS(=O)(=O)O)O[C@@H]4COCCCCS(=O)(=O)O)O[C@@H]3COCCCCS(=O)(=O)O [Captisol (SBE-Œ≤-CD)] | 1.09 | 0.893 | 0.704 | 1.13 | 1.38 | 1.1
17 | COCCOc1cnc2ccn([C@H](C)c3nnc4c(F)cc(-c5cnn(C)c5)cn34)c(=O)c2c1 | 1.01 | 1.18 | 1.5 | 1.29 | 1.39 | 1.46
18 | O=c1oc2cc(O)ccc2s1 [Tioxolone] | 1.49 | 0.671 | 0.857 | 0.922 | 2.64 | 1.29
19 | C[C@]12C[C@H](O)[C@H]3[C@@H](CCC4=CC(=O)CC[C@@]43C)[C@@H]1CC[C@@H]2C(=O)CO [Corticosterone] | 1 | 1.47 | 1.47 | 1.15 | 0.619 | 1.04
20 | Cn1nc(C(C)(C)C)cc1C(=O)N[C@@H](Cc1cccc(Cl)c1)C(=O)NCC#N [Cathepsin Inhibitor 1] | 1.97 | 2.28 | 2.22 | 1.9 | 1.43 | 1.92
21 | CCN(CC)C(=S)SSC(=S)N(CC)CC [Disulfiram] | 1.95 | 1.78 | 1.34 | 2.84 | 0.547 | 1.32
22 | O=c1cc(-c2ccc(O)c(O)c2)oc2cc(O)cc(O)c12 [Luteolin] | 1.39 | 1.21 | 2.73 | 1.9 | 1.36 | 1.27
23 | O=C(O)CCCC[C@@H]1CCSS1 (racemic) [Thioctic acid] | 1.09 | 0.518 | 1.41 | 0.755 | 0.413 | 0.684
24 | CCCC(=O)Nc1ncnc2c1ncn2[C@@H]1O[C@@H]2COP(=O)(O)O[C@H]2[C@H]1OC(=O)CCC [Dibutyryl-cAMP (Bucladesine)] | 1.05 | 0.792 | 0.663 | 0.745 | 0.883 | 1.53
